This is an account of results in PubChem BioAssay (NCI).

About 83,000 compounds went through this panel and 20% of them were active in at least one assay; those are over-represented in the sample as a whole.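 How to read the values: 0–100, growth inhibition (40 = 60% inhibited); 0, no net growth; -100 to 0, cell death (-40 = 40% of starting cells died; -100 = all dead).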 Activity calls are given as the source filed them. How the source made its calls: active means growth percent below 10; inactive means the rest.

The subject of the assay is K-562 leukemia. Put plainly: NCI-60 one-dose screen, 48 h (100 = growth as untreated, 0 = no growth, -100 = all killed). The settings on record: 10 µM unless noted.
As to `O=C(Nc1ccc2c(ccn2Cc2ccccn2)c1)c1ccnnc1`, the growth is 99.6% (inactive).
In the case of `N#C/C(=C\c1ccc(-c2ccc(Cl)cc2Cl)o1)c1ccc(F)cc1` it was 92.5% (inactive); in that of `COc1ccc(/C(N)=N/C(N)=N/c2nc3ccccc3s2)cc1`, 32.9% (inactive).
In the case of `Nc1nc(-c2cccc([N+](=O)[O-])c2)c(N=Nc2ccccc2)s1` it was 32.8% (inactive); in that of `CNC(=O)c1cc(Oc2ccc3nc(NC(=O)c4cc(N5CCOCC5)cc(C(F)(F)F)c4)sc3c2)ccn1`, 67.2% (inactive); in that of `C=C(C)[C@@H]1CC[C@]2(COP(=O)(OCC)OCC)CC[C@]3(C)[C@H](CC[C@@H]4[C@@]5(C)CCCNC(C)(C)[C@@H]5CC[C@]43C)[C@@H]12`, -10.7% (active).
In the case of `CCCn1cnc2c(c1=N)C(c1ccc(F)cc1)c1sc3c(CC)cccc3c1O2` (stereo not drawn) it was 6.04% (active); in that of `CC1(C)[C@@H](O)CC[C@]2(C)[C@H]3CC[C@@H]4[C@H]5[C@H](C(=O)/C=C\c6ccc([N+](=O)[O-])cc6)CC[C@]5(O)CC[C@@]4(C)[C@]3(C)CC[C@@H]12`, 27.3% (inactive).
On to `c1cc(-c2nc3ccc4[nH]ncc4c3c3c2CCCC3)[nH]n1`, for which the growth is 64% (inactive).
In the case of `O=C(CSc1nc2ccccc2c(=O)n1-c1ccccc1)Nc1ccc(-c2nc3ccc([N+](=O)[O-])cc3[nH]2)cc1` it was 42.7% (inactive); in that of `C[C@@H](Nc1ncnc2ccc(-c3cnc(Cl)c(NS(C)(=O)=O)c3)cc12)c1ccccc1`, 73.9% (inactive); in that of `CC(=O)Nc1cccc(Nc2nc(N[C@H](C)c3ccccc3)c3ccccc3n2)c1`, 5.94% (active).
In the case of `COc1cc(-c2nn(C(C)(C)C)cc2-c2ccnc(NCCCNS(=O)(=O)c3cccc(F)c3)n2)ccc1Cl` it was 33.4% (inactive); in that of `Cc1ccc2c(c1)C(=O)/C(=C/c1cccc(F)c1)S2`, 90.7% (inactive); in that of `CCCC(=O)NC(c1cccnc1)c1cc(C(C)(C)C)c2cccnc2c1O` (stereo not drawn), 12.5% (inactive).
In the case of `CCN(CC)CCn1c2ccc(O)cc2c2sc3cc(OC)ccc3c(=O)c21` it was -34.8% (active); in that of `Cn1cc(-c2nc(N)nnc2-c2c[nH]c3ccccc23)c2cc(Br)ccc21`, 11.6% (inactive).
`C=C(C)[C@@H]1CC[C@]2(COCCCNCCC#N)CC[C@]3(C)[C@H](CC[C@@H]4[C@@]5(C)CC[C@H](OCCCNCCC#N)C(C)(C)[C@@H]5CC[C@]43C)[C@@H]12`: the growth is 3.78% (active).
In the case of `CCNC(=O)N1CCc2cc(OC)c(OCCc3ccc(OC)c(N)c3)cc2C1c1ccc(C)cc1C` (stereo not drawn) it was 15.1% (inactive); in that of `CC1(C)CC[C@]2(C(=O)N3CCOCC3)CC[C@]3(C)C(=CC[C@@H]4[C@@]5(C)C/C(=C/c6ccccn6)C(=O)C(C)(C)[C@@H]5CC[C@]43C)[C@@H]2C1`, 34.5% (inactive); in that of `O=C(Nc1nc2ccc([N+](=O)[O-])cc2s1)Nc1ccccc1Br`, 20.7% (inactive).
As to `CC1=N[C@@H]2CN(C(=O)OC(C)(C)C)C[C@@H]2n2c1cc1ccccc1c2=O`, the growth was 97.8% (inactive).
In the case of `Cc1[nH]c(C(=O)Nc2ccccc2OCc2cccc(C(=O)N3CCC[C@@H](N)C3)c2)c(Cl)c1Cl` it was -49.6% (active).
In the case of `Cc1cc(-c2ccc(Cl)cc2)n(Cc2nnc(SCC(=O)Nc3ccc(S(N)(=O)=O)cc3)n2-c2ccc([N+](=O)[O-])cc2)n1` it was 64.3% (inactive); in that of `Cc1c(F)cc(C(N)=O)cc1NCC(=O)Nc1ccc([N+](=O)[O-])cc1`, 101% (inactive); in that of `COc1cc(-c2ccc3ncnc(NCc4ccccc4)c3c2)cnc1OC`, 85.2% (inactive).
In the case of `CCNC(=O)N1CCc2cc(OC)c(OCCc3ccc(OC)c(N)c3)cc2C1c1cc(C)c(C)cc1C` (stereo not drawn) it was 20.5% (inactive); in that of `O=C1[C@H]2Cc3c([nH]c4ccccc34)[C@@H](c3ccc(Br)cc3)N2C(=O)CN1C1CCN(CC2CCCCC2)CC1`, -63.7% (active); in that of `COC(=O)c1ccc(NC2=C/C(=N/S(=O)(=O)c3ccc(C(=O)O)cc3)c3ccccc3C2=O)cc1`, 0.527% (active).
For the molecule `COc1ccc(CCOc2cc3c(cc2OC)CCN(C(=O)NCc2cocn2)C3c2ccc(C)cc2C)cc1` (stereo not drawn), the growth is 10% (inactive).
In the case of `Cc1ccc(C(=O)NN2C(=O)/C(=C/C=C/c3ccco3)SC2=S)cc1` it was 49.3% (inactive); in that of `COc1ccc(/C=C/C(=O)c2cccc(NC(=O)CSc3nc4ccccc4c(=O)n3-c3ccccc3)c2)cc1OC`, 89.9% (inactive).
In the case of `C[C@H]1c2[nH]c3ccccc3c2C[C@H]2C(=O)N(CCCCCCC(=O)NO)CC(=O)N21` it was 57.3% (inactive); in that of `C=CCOc1cccc(/C=C2\SC(=S)N(C3CC(=O)N(c4ccc(Br)cc4)C3=O)C2=O)c1` (stereo not drawn), 88.1% (inactive).
In the case of `CC(C)(C)c1ccc(-c2nnc(-c3nc4ccccc4nc3Cl)o2)cc1` it was 65.9% (inactive).
Consider `Nc1nc(-c2cccc([N+](=O)[O-])c2)c(N=Nc2ccc(Br)cc2)s1`, for which the growth is 16.6% (inactive).
In the case of `CCNC(=O)N1CCc2cc(OC)c(OCCc3ccc(OC)cc3)cc2C1c1ccc(OC)cc1C` (stereo not drawn) it was 16.5% (inactive).
With `COc1ccc(-c2nc(C(Cl)Cl)nc3cc(-c4ccccc4)nn23)cc1`, the growth is 7.86% (active).
